The target in test [1] is T1, Serine/threonine-protein kinase TAO2 (Homo sapiens) (UniProt Q9UL54).
T1 sequence (whole entry): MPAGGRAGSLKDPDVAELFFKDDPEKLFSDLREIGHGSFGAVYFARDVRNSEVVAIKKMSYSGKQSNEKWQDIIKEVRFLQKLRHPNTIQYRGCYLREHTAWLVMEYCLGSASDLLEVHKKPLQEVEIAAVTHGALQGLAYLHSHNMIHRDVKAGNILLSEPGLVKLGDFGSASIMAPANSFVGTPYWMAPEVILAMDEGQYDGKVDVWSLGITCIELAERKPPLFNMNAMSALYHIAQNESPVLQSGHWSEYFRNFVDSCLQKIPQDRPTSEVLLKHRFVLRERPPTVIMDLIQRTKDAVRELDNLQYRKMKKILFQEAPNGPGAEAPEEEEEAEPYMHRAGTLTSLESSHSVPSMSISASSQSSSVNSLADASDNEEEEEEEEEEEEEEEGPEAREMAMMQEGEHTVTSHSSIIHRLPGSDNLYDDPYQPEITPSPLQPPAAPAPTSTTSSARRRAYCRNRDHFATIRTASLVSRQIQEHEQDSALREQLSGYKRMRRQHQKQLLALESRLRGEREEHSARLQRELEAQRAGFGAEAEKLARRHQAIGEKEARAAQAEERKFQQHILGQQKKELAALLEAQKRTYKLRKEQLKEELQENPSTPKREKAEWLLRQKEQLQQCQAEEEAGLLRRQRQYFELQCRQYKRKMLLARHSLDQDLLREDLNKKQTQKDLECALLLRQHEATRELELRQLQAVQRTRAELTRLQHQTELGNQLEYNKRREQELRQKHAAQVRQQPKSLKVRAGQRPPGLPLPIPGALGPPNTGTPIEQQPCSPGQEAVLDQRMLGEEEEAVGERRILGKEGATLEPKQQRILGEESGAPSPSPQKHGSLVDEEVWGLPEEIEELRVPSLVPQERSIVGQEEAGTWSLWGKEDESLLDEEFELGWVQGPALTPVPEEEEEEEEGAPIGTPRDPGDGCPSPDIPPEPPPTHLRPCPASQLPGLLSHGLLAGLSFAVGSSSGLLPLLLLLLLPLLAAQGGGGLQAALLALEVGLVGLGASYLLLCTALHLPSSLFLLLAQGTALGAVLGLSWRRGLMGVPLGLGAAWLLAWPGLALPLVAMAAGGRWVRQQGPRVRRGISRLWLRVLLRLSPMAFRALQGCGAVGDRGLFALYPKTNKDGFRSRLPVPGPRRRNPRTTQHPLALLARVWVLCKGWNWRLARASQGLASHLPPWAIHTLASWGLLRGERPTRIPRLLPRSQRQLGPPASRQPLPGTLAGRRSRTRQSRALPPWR
The conditions noted are these: at 1 µM.

Test [2] has as its target T1, Serine/threonine-protein kinase TAO2 (Homo sapiens). The conditions noted are these: at 10 µM.
Test [3] addresses T2, Serine/threonine-protein kinase TAO3 (Homo sapiens) (UniProt Q9H2K8).
T2 sequence (whole entry): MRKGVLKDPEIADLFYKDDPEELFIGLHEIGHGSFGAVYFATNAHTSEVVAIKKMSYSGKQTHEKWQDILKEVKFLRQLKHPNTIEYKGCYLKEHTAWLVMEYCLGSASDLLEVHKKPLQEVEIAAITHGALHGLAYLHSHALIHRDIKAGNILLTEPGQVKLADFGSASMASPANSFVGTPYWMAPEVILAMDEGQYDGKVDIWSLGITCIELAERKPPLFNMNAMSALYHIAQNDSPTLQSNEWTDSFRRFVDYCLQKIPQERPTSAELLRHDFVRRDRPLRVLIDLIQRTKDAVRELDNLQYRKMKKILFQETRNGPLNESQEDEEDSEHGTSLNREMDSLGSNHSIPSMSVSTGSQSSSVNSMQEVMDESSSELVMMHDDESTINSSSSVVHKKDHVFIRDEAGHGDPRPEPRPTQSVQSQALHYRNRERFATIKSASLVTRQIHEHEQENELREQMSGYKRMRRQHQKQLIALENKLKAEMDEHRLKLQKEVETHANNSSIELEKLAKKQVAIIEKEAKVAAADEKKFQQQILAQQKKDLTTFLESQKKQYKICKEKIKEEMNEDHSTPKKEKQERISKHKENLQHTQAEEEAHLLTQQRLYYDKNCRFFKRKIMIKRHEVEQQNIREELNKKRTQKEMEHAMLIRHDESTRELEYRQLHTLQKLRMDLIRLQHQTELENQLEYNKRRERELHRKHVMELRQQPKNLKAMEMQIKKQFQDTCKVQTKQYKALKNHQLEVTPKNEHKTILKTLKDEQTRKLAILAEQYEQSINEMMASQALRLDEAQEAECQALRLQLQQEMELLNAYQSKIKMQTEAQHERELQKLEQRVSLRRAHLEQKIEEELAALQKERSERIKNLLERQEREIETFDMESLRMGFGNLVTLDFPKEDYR
Conditions: at 1 µM.

In test [4] the target is T2, Serine/threonine-protein kinase TAO3 (Homo sapiens). Conditions: at 10 µM.
The target in test [5] is T3, Inhibitor of nuclear factor kappa-B kinase subunit alpha (Homo sapiens) (UniProt O15111).
T3 sequence (whole entry): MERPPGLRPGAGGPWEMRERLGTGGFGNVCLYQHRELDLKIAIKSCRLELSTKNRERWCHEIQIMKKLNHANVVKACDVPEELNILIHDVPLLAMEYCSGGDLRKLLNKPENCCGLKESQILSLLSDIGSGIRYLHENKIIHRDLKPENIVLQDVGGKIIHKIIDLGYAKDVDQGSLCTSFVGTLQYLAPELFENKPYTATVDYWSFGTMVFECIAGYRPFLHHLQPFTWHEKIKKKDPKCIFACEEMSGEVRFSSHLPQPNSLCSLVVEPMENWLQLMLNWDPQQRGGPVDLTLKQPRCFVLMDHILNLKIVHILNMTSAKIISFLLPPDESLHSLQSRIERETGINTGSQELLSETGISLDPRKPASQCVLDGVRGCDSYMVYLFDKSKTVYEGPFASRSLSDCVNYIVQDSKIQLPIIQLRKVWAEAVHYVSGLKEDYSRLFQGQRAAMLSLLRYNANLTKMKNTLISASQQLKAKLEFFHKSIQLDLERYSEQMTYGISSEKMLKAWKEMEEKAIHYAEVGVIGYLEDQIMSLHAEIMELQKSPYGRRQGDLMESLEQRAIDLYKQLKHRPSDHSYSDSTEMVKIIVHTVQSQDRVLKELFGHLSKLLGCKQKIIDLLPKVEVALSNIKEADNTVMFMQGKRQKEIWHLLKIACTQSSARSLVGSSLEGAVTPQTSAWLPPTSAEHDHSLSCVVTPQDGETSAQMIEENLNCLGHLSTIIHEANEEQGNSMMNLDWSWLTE
Conditions: at 1 µM.

The target in test [6] is T3, Inhibitor of nuclear factor kappa-B kinase subunit alpha (Homo sapiens). Conditions: at 10 µM.
For test [7], the target named is T4, Inhibitor of nuclear factor kappa-B kinase subunit beta (Homo sapiens) (UniProt O14920).
T4 sequence (whole entry): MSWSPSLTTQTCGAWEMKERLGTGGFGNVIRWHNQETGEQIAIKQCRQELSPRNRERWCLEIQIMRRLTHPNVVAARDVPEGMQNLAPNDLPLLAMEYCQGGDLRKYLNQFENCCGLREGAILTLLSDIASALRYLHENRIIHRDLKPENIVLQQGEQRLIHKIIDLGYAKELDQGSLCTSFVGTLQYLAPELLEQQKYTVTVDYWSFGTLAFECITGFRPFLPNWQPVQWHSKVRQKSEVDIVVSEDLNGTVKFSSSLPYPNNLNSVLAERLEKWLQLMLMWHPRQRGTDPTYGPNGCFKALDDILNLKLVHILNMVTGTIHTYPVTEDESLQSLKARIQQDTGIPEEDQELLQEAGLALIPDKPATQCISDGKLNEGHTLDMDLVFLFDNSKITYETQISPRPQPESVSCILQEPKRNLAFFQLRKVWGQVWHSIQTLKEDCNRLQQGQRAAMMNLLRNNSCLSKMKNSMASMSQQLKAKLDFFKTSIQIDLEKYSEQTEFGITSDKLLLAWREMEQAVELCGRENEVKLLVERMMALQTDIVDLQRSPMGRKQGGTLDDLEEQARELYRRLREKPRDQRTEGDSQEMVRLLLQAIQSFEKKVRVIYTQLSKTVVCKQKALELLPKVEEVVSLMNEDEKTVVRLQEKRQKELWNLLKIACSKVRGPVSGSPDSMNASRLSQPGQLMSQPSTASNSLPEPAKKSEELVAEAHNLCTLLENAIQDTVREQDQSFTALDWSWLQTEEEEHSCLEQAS
Conditions: at 10 µM.

For test [8], the target named is Interleukin-1 receptor-associated kinase 1 (Homo sapiens) (UniProt P51617). Conditions: at 10 µM.
Interleukin-1 receptor-associated kinase 1 (Homo sapiens), sequence (P51617 whole entry, looked up): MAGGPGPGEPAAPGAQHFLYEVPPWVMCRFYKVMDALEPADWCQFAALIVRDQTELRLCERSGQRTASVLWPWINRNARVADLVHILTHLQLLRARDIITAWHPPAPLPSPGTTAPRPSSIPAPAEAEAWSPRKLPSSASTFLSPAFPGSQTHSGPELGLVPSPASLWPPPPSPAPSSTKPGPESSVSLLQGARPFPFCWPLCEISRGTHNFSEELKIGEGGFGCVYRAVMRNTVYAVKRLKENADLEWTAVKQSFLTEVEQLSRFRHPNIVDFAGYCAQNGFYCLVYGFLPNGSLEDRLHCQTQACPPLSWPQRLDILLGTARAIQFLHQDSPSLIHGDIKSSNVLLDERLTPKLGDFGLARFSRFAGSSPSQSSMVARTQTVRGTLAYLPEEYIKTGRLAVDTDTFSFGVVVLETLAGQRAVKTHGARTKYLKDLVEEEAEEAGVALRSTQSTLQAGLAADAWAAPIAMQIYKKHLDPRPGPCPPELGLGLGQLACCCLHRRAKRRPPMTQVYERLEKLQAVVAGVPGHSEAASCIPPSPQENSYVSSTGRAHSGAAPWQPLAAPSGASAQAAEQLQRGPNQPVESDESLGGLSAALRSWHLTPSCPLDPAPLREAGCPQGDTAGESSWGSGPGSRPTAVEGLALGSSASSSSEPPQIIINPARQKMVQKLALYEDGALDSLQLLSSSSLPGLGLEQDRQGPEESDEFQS
Test [9] deals with T5, Serine/threonine-protein kinase TBK1 (Homo sapiens) (UniProt Q9UHD2).
T5 sequence (whole entry): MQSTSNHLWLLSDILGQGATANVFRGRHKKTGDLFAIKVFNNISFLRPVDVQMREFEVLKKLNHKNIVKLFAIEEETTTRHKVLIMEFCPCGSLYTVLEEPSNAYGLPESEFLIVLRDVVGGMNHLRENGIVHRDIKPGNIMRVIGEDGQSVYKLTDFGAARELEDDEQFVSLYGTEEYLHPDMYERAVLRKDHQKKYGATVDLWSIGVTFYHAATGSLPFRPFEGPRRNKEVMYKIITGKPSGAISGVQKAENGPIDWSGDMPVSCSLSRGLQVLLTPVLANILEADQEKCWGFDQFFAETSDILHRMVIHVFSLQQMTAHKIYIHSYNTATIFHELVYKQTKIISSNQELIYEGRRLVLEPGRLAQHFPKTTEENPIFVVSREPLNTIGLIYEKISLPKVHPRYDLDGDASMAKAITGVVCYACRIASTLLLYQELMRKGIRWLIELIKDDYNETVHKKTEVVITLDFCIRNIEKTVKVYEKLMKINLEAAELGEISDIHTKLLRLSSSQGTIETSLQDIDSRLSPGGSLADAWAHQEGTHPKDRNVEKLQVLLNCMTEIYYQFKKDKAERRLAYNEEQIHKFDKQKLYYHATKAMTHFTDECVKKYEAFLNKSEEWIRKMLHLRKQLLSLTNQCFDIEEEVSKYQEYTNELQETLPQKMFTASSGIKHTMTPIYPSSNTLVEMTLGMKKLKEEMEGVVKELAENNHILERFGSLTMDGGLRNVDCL
Conditions: at 1 µM.

Test [10] addresses T5, Serine/threonine-protein kinase TBK1 (Homo sapiens). The conditions noted are these: at 10 µM.
Test [11] addresses T6, TGF-beta receptor type-1 (Homo sapiens) (UniProt P36897).
T6 sequence (whole entry): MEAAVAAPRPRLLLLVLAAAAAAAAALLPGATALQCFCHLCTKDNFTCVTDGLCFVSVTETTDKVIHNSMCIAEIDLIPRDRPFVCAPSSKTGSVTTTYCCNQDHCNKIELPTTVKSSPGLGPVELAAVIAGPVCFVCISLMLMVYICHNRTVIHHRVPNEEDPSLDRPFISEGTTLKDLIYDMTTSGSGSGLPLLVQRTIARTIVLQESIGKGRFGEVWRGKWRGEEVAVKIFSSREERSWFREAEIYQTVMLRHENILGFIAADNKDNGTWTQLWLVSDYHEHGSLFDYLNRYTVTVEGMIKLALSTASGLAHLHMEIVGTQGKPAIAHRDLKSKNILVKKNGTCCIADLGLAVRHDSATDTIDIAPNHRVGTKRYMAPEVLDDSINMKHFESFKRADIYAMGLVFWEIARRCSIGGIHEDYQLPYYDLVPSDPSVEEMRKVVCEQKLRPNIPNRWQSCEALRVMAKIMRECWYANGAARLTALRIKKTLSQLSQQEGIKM
The conditions noted are these: at 1 µM.

Test [12] deals with T6, TGF-beta receptor type-1 (Homo sapiens). The conditions noted are these: at 10 µM.
Test [13] concerns the target Insulin-like growth factor 1 receptor (Homo sapiens) (UniProt P08069). Conditions: at 1 µM.
The target is the same in test [14]. The conditions noted are these: at 10 µM.
For test [15], the target named is T4, Inhibitor of nuclear factor kappa-B kinase subunit beta (Homo sapiens). Conditions: at 1 µM.
For test [16], the target named is Insulin receptor (Homo sapiens) (UniProt P06213). The conditions noted are these: at 1 µM.
Insulin receptor (Homo sapiens), sequence (P06213 28-758 limits assumed): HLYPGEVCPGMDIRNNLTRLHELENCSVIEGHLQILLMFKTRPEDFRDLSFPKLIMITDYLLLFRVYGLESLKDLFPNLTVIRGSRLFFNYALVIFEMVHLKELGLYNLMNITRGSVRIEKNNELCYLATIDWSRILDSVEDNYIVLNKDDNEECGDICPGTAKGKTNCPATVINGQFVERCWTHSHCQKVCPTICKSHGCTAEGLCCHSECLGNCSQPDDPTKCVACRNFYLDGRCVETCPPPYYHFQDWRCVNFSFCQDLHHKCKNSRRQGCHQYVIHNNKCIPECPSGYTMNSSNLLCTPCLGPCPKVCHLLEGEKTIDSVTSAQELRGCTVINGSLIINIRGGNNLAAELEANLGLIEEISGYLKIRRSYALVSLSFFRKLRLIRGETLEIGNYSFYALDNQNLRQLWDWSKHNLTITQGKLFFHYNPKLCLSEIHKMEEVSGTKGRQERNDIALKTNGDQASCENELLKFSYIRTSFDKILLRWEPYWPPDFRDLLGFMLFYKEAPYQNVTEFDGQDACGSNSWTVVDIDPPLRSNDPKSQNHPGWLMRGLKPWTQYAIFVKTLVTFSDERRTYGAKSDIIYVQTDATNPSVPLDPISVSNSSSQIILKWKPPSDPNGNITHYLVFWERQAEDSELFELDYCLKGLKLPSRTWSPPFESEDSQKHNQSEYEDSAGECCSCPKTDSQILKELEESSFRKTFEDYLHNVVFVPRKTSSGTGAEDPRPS
Insulin receptor (Homo sapiens), sequence (P06213 763-1382 limits assumed): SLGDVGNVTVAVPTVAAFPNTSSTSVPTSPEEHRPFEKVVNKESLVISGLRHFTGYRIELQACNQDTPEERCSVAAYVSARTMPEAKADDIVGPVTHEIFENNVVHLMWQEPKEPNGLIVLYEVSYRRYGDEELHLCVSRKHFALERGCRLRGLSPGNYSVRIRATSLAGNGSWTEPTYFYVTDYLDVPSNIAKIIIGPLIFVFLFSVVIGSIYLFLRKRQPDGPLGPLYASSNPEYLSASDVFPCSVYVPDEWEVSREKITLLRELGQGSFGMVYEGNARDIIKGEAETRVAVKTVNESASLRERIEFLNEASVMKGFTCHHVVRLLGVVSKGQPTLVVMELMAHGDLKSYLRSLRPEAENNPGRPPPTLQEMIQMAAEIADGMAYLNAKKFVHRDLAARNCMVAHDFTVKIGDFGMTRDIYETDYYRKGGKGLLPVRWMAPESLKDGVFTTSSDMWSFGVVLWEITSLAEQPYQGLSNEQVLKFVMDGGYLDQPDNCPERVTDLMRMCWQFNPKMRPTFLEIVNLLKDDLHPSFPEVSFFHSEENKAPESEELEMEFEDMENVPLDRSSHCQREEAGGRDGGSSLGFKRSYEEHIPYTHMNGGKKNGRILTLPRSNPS
The target is the same in test [17]. The conditions noted are these: at 10 µM.
The target is the same in test [18]. The conditions noted are these: at 1 µM. This is another data set of the same source.
For test [19] the target is unchanged. The conditions noted are these: at 10 µM. This is another data set of the same source.
The target in test [20] is Interleukin-1 receptor-associated kinase 1 (Homo sapiens) (UniProt P51617). Conditions: at 1 µM.

The structures appear in SMILES notation.

Insulin-like growth factor 1 receptor (Homo sapiens), sequence (P08069 31-736 limits assumed): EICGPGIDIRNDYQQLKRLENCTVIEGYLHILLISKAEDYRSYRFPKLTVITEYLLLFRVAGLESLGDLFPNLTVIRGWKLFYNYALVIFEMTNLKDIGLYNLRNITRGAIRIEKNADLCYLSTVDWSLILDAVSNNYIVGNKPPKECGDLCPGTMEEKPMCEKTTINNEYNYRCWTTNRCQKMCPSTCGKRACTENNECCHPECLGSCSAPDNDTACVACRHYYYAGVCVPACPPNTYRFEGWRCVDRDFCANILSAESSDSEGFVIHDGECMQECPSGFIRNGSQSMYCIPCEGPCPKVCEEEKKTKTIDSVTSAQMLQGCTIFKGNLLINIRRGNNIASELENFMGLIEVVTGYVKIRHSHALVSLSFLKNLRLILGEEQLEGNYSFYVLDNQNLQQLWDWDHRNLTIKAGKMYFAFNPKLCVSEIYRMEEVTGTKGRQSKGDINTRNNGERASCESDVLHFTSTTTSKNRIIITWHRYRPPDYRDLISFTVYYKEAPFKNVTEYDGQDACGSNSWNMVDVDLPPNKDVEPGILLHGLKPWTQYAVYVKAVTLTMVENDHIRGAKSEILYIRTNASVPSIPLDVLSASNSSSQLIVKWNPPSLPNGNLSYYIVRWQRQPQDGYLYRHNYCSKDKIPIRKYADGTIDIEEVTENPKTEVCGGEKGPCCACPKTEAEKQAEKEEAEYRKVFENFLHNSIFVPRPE
Insulin-like growth factor 1 receptor (Homo sapiens), sequence (P08069 741-1367 limits assumed): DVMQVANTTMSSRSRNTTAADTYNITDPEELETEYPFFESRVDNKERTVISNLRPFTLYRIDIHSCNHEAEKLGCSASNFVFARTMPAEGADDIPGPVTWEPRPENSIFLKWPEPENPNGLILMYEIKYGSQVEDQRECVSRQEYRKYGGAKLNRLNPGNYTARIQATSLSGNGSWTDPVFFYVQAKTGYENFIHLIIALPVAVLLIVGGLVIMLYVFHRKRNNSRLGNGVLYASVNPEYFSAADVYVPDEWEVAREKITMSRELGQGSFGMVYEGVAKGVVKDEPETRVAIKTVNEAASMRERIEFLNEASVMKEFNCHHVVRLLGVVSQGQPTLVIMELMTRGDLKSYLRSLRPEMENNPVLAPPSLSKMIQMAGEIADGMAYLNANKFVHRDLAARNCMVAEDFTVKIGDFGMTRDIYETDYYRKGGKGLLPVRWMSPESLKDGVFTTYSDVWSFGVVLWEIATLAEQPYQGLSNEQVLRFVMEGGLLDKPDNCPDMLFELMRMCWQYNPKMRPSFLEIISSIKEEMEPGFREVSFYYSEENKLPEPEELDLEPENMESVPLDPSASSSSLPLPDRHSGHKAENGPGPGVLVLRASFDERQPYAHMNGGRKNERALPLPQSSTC

Turning to `COc1ccc2c(c1)/C(=C/c1cnc[nH]1)C(=O)N2`, the residual activity in [1] is 72%; in [2], 14%; in [3], 59%; in [4] it was 12%; in test [5], 74%; in test [6] it was 23%. Moreover, the residual activity in [7] came to 59%; in test [8] it was 37%.
Regarding `O=c1[nH]c2ccccc2n1C1CCN(Cc2ccc(-c3nc4cc5[nH]cnc5cc4nc3-c3ccccc3)cc2)CC1`, the residual activity was 101% in test [1]; 56% in test [2]; 93% in test [3]; 66% in [4]; 82% in test [9]; 68% in test [10]. The residual activity in [11] came out at 91%; in test [12] it was 87%; in test [13], 98%; in test [14] it was 80%; in test [5], 118%; in test [6], 109%. Besides, the residual activity was found to be 101% in test [15]; 102% in [7]; 119% in test [16]; 75% in [17]; 103% in test [18]; 98% in test [19]. The residual activity in [20] was 103%; in test [8], 88%.

Usually residual activity stands for the signal under treatment as a percentage of the control signal.

(Values after ChEMBL document CHEMBL2218924, “A broad activity screen in support of a chemogenomic map for kinase signalling research and drug discovery” (Biochem J, 2013).)
